Read-out in assay [1]: C-C motif chemokine 2 (Homo sapiens) (UniProt P13500)
As to the kind of experiment: BSK_KF3CT_MCP1: BioMAP Diversity Plus: KF3CT Assay for Monocyte Chemoattractant Protein 1 (MCP1/CCL2) Biomarker Activity (AID 2283073). To be noted: primary human keratinocytes with fibroblasts; actives raise or lower the signal. In short, it runs like this:
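ELISA readout of MCP-1 after 24 h chemical dosing of a human skin primary co-culture of keratinocytes and foreskin fibroblasts. Activity was fitted in both directions against DMSO.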

Read-out in assay [2]: urokinase plasminogen activator (uPA), PLAU (gene 5328)
The assay can be described thus: BSK_KF3CT_uPA: BioMAP Diversity Plus: KF3CT Assay for urokinase plasminogen activator (uPA) Biomarker Activity (AID 2283075). To be noted: primary human keratinocytes with fibroblasts; actives raise or lower the signal. In short, it runs like this:
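Primary human keratinocyte/foreskin fibroblast co-culture exposed to chemical; uPA measured by ELISA at 24 h. Bidirectional fit versus DMSO, with parallel SRB total-protein staining for cytotoxicity.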

Read-out in assay [3]: CD40, CD40 (gene 958)
The assay can be described thus: BSK_LPS_CD40: BioMAP Diversity Plus: LPS Assay for CD40 Biomarker Activity (AID 2283076). The settings on record: primary human HUVEC with PBMC; actives raise or lower the signal. In short, it runs like this: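 Cells were dosed, incubated 24 h, then assayed for CD40 by ELISA. Gain or loss of signal was analysed relative to DMSO controls. The culture paired human umbilical vein endothelium with peripheral blood mononuclear cells.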

Read-out in assay [4]: E-selectin (Homo sapiens) (UniProt P16581)
The assay can be described thus: BSK_LPS_Eselectin: BioMAP Diversity Plus: LPS Assay for Eselectin Biomarker Activity (AID 2283077). To be noted: primary human HUVEC with PBMC; actives raise or lower the signal. The method, boiled down: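 Primary human vascular co-culture (endothelium plus PBMC) was dosed with chemical, then E-selectin quantified by ELISA at 24 h. Endpoint values derive from bidirectional curve fitting relative to DMSO.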

Read-out in assay [5]: Interleukin-8 (IL8), CXCL8 (gene 3576)
The assay can be described thus: BSK_LPS_IL8: BioMAP Diversity Plus: LPS Assay for Interleukin-8 (IL8) Biomarker Activity (AID 2283078). The settings on record: primary human HUVEC with PBMC; actives raise or lower the signal. In short, it runs like this: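 Readout is IL-8 by ELISA, taken 24 h after compounds were added to LPS-stimulated endothelial/PBMC co-cultures. Both increases and decreases relative to DMSO control were scored through bidirectional fitting.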

Assay [6] can be described thus: BSK_LPS_SRB: Viability Assessment in the BioMAP Diversity Plus: LPS Assay (AID 2283079).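 Also: total protein by sulforhodamine B absorbance as a cytotoxicity measure; measured one day after compound addition.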 The settings on record: primary human HUVEC with PBMC. In short, it runs like this: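 Readout is SRB absorbance at 560 nm (0.1% stain, TCA-fixed parallel cultures) as a total-protein cytotoxicity measure. Cells: primary human umbilical vein endothelium plus peripheral blood mononuclear cells, 24 h after chemical exposure; DMSO served as baseline.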

Read-out in assay [7]: Interleukin-1 alpha (IL1a), IL1A (gene 3552)
As to the kind of experiment: BSK_LPS_IL1a: BioMAP Diversity Plus: LPS Assay for Interleukin-1 alpha (IL1a) Biomarker Activity (AID 2283080). The settings on record: primary human HUVEC with PBMC; actives raise or lower the signal. In short, it runs like this: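 ELISA read-out of IL-1 alpha from a human primary vascular co-culture (endothelium plus PBMC) under LPS, sampled 24 hours post-dosing. Activity was fitted in both directions relative to DMSO controls.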

Read-out in assay [8]: Monocyte Chemoattractant Protein-1 (MCP1), CCL2 (gene 6347)
The assay can be described thus: BSK_LPS_MCP1: BioMAP Diversity Plus: LPS Assay for Monocyte Chemoattractant Protein-1 (MCP1) Biomarker Activity (AID 2283081).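 As to AC50: secreted MCP-1 protein quantified by ELISA in culture supernatant.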 To be noted: primary human HUVEC with PBMC; actives raise or lower the signal. The method, boiled down: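 Human endothelial–PBMC co-cultures were dosed with chemical, then LPS-driven MCP-1 levels were quantified by ELISA at 24 h. Activity in either direction was fitted versus DMSO negative control.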

Assay [9] in a line: BSK_LPS_PGE2: BioMAP Diversity Plus: LPS Assay for Prostaglandin E2 (PGE2) Biomarker Activity (AID 2283082). The settings on record: primary human HUVEC with PBMC; actives raise or lower the signal. The method, boiled down:
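HUVEC plus PBMC co-culture stimulated with LPS; secreted PGE2 quantified by ELISA 24 h after chemical dosing. Activity fitted bidirectionally against DMSO as negative control and baseline; parallel SRB total-protein staining served as cytotoxicity check.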

Read-out in assay [10]: Macrophage colony-stimulating factor (MCSF), CSF1 (gene 1435)
The assay can be described thus: BSK_LPS_MCSF: BioMAP Diversity Plus: LPS Assay for Macrophage colony-stimulating factor (MCSF) Biomarker Activity (AID 2283083). The settings on record: primary human HUVEC with PBMC; actives raise or lower the signal. In short, it runs like this:
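ELISA readout of M-CSF after 24 h compound exposure in a human endothelial/PBMC co-culture. Activity, in either direction, is fitted relative to DMSO vehicle.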

Read-out in assay [11]: Tissue Factor, F3 (gene 2152)
The assay can be described thus: BSK_LPS_TissueFactor: BioMAP Diversity Plus: LPS Assay for Tissue Factor Biomarker Activity (AID 2283084). To be noted: primary human HUVEC with PBMC; actives raise or lower the signal. The method, boiled down: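 ELISA signal for cell-surface Tissue Factor (CD142) was read 24 h after compound dosing of an LPS-stimulated human endothelial–PBMC primary co-culture. Gain or loss of signal was scored relative to DMSO.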

Read-out in assay [12]: Vascular cell adhesion molecule 1 (VCAM1), VCAM1 (gene 7412)
The assay can be described thus: BSK_LPS_VCAM1: BioMAP Diversity Plus: LPS Assay for Vascular cell adhesion molecule 1 (VCAM1) Biomarker Activity (AID 2283086). To be noted: primary human HUVEC with PBMC; actives raise or lower the signal. The method, boiled down:
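Human umbilical vein endothelial cells co-cultured with peripheral blood mononuclear cells under LPS stimulation were exposed to test chemical for 24 h. VCAM-1 levels were then measured by ELISA, with bidirectional curve fitting relative to DMSO as negative control and baseline.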

Read-out in the next assay: CD38, CD38 (gene 952)
As to the kind of experiment: BSK_SAg_CD38: BioMAP Diversity Plus: SAg Assay for CD38 Biomarker Activity (AID 2283087). The settings on record: primary human HUVEC with PBMC; actives raise or lower the signal. In short, it runs like this:
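Fluorescence ELISA of cell-surface CD38 served as the read-out, with either increase or decrease fitted against DMSO controls. Cells were a human umbilical vein endothelium plus PBMC co-culture under SEB/TSST-1 stimulation, measured 24 h after dosing.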

Read-out in assay [13]: CD40, CD40 (gene 958)
As to the kind of experiment: BSK_SAg_CD40: BioMAP Diversity Plus: SAg Assay for CD40 Biomarker Activity (AID 2283088). The settings on record: primary human HUVEC with PBMC; actives raise or lower the signal. The method, boiled down: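 Compounds were dosed onto a human primary endothelial–PBMC co-culture, and after 24 h CD40 was quantified by ELISA using a fluorescence signal. Activity in either direction was fitted relative to DMSO.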

Read-out in another assay: CD69, CD69 (gene 969)
As to the kind of experiment: BSK_SAg_CD69: BioMAP Diversity Plus: SAg Assay for CD69 Biomarker Activity (AID 2283089).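 As to AC50: cell surface CD69 protein quantified by ELISA with fluorescence detection.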 To be noted: primary human HUVEC with PBMC; actives raise or lower the signal. In short, it runs like this: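 HUVEC co-cultured with PBMC were dosed with chemical, and CD69 was measured by ELISA with fluorescence read-out 24 h later. Bidirectional curve fitting used DMSO as negative control and activity baseline.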

Read-out in assay [14]: Monocyte Chemoattractant Protein-1 (MCP1), CCL2 (gene 6347)
The assay can be described thus: BSK_SAg_MCP1: BioMAP Diversity Plus: SAg Assay for Monocyte Chemoattractant Protein-1 (MCP1) Biomarker Activity (AID 2283090). To be noted: primary human HUVEC with PBMC; actives raise or lower the signal. In short, it runs like this:
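MCP-1 levels in the endothelial–PBMC SAg co-culture were quantified by ELISA at 24 h post-dosing; both increases and decreases versus DMSO scored. Cytotoxicity monitored by SRB total protein in parallel cultures.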

Read-out in assay [15]: E-selectin (Homo sapiens) (UniProt P16581)
As to the kind of experiment: BSK_SAg_Eselectin: BioMAP Diversity Plus: SAg Assay for Eselectin Biomarker Activity (AID 2283091). To be noted: primary human HUVEC with PBMC; actives raise or lower the signal. The method, boiled down:
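Co-culture: HUVEC + PBMC. Dose compound; 24 h. ELISA for E-selectin. Bidirectional fit vs DMSO.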

Read-out in assay [16]: Monokine induced gamma interferon (MIG), CXCL9 (gene 4283)
As to the kind of experiment: BSK_SAg_MIG: BioMAP Diversity Plus: SAg Assay for Monokine induced gamma interferon (MIG) Biomarker Activity (AID 2283092). The settings on record: primary human HUVEC with PBMC; actives raise or lower the signal. The method, boiled down:
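HUVEC plus human PBMC co-culture, chemicals dosed and MIG (CXCL9) quantified by ELISA at 24 h. Bidirectional curve fitting against DMSO as negative control and baseline, so both gain and loss of signal count as activity.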

Read-out in assay [17]: Tumor necrosis factor (Homo sapiens) (UniProt P01375)
As to the kind of experiment: BSK_LPS_TNFa: BioMAP Diversity Plus: LPS Assay for Tumour Necrosis Factor alpha (TNFa) Biomarker Activity (AID 2283085). To be noted: primary human HUVEC with PBMC; actives raise or lower the signal. The method, boiled down: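 Human umbilical vein endothelial cells co-cultured with PBMC were exposed to test chemical and TNFa measured by ELISA 24 h after dosing. Bidirectional curve fitting was done relative to DMSO as negative control and baseline.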

The source made the active and inactive calls. The calls were made as follows: active = hit-call score of the fitted dose curve at least 0.9, where 1 is the maximum; inactive = score below 0.9.

Sequence of E-selectin (Homo sapiens) (P16581 whole entry, looked up): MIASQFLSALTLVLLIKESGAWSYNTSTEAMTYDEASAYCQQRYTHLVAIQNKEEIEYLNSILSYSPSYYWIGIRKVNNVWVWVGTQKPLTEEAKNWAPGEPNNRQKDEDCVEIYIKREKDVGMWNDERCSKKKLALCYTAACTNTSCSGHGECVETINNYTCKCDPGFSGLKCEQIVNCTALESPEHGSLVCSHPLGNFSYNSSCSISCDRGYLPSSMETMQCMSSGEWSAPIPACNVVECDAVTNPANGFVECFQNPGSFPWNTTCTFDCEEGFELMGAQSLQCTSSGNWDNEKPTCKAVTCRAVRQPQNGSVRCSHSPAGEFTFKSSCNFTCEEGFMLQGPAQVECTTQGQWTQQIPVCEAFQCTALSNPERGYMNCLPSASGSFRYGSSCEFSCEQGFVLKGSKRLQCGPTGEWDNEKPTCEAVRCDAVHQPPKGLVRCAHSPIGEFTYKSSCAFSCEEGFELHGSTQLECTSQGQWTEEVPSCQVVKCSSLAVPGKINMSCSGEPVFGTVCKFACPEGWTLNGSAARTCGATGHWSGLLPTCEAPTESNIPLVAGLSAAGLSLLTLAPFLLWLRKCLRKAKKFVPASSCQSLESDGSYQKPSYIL
Sequence of Tumor necrosis factor (Homo sapiens) (P01375 whole entry, looked up): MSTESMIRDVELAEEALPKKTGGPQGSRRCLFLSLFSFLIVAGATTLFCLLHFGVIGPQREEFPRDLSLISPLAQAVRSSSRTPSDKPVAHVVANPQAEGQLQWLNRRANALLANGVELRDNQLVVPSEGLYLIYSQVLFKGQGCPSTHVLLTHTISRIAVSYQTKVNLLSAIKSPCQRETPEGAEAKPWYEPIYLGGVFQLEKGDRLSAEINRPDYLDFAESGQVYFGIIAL

The AC50 is the concentration at which the activity in the assay is half-maximal. For `Cc1ccccc1OP(=O)(Oc1ccccc1C)Oc1ccccc1C`, the AC50 in assay [1] was 12.1 µM (active); in assay [2], 20 µM (active); with CD40, CD40 (gene 958) [3], 9.38 µM (active); in assay [4], 9.59 µM (active); in assay [5], 12.6 µM (active); in assay [6], 12.3 µM (active). In addition, the AC50 was 11 µM (active) in assay [7]; 12.7 µM (active) in assay [8]; 11.2 µM (active) in assay [10]; 27.5 µM (active) in assay [11]; 11.4 µM (active) in [12]; 28.9 µM (active) with CD38, CD38 (gene 952). Further, the AC50 was 12.5 µM (active) with CD40, CD40 (gene 958) [13]; 13.8 µM (active) with CD69, CD69 (gene 969); 14.8 µM (active) in [14]; 30.6 µM (active) in [15]; 33.6 µM (active) in assay [16]. In assay [9], the result was inactive.

As to `OCCCCO`, the outcome is “inactive” in assay [2]; “inactive” in the assay with CD40, CD40 (gene 958) [3]; “inactive” in assay [4]; “inactive” in assay [5]; “inactive” in [6]; “inactive” in [7]. For the same compound, the result in assay [8], in assay [9], in [10], in [11], in assay [17] and in assay [12] was inactive. In addition, the outcome was “inactive” in the assay with CD38, CD38 (gene 952); “inactive” with CD40, CD40 (gene 958) [13]; “inactive” with CD69, CD69 (gene 969); “inactive” in assay [14]; “inactive” in assay [15]; “inactive” in assay [16].

As to `Clc1cccc(Cl)c1Cl`, the outcome in assay [1] was “inactive”; in assay [2] it was “inactive”; with CD40, CD40 (gene 958) [3], “inactive”; in [4], “inactive”; in assay [5] it was “inactive”; in assay [6], “inactive”. Also, the outcome in [7], in assay [8], in assay [9], in assay [10], in [11] and in [12] was inactive. In addition, the outcome with CD38, CD38 (gene 952) is “inactive”; with CD40, CD40 (gene 958) [13] it was “inactive”; in the assay with CD69, CD69 (gene 969), “inactive”; in assay [14], “inactive”; in [15], “inactive”; in assay [16], “inactive”.

Turning to `O=S(=O)(C(Cl)(Cl)Cl)C(Cl)(Cl)Cl`, the AC50 was 2.37 µM (active) in assay [1]; 3.52 µM (active) in assay [2]; 1.51 µM (active) with CD40, CD40 (gene 958) [3]; 2.4 µM (active) in assay [4]; 2.88 µM (active) in assay [5]; 5.31 µM (active) in assay [6]. The AC50 in assay [7] is 1.6 µM (active); in assay [8], 4.15 µM (active); in assay [10], 1.83 µM (active); in assay [11], 3.21 µM (active); in [12], 2.28 µM (active); with CD38, CD38 (gene 952), 2.64 µM (active). In addition, the AC50 with CD40, CD40 (gene 958) [13] was 2.74 µM (active); with CD69, CD69 (gene 969), 3.57 µM (active); in [14], 4.17 µM (active); in [15], 3.13 µM (active); in [16], 7.79 µM (active). Also, the result in [9] and in assay [17] was inactive.

The record behind these values is PubChem BioAssay (EPA / NIEHS).
